ROC1-CUL1 inh – human ROC1-CUL1 E3 ligase inhibition; P62877+Q13616; in vitro K48 di-Ub FRET, acceptor:donor ratio, 45 min; inhibition, % at 10 µM; actives 0.6% (n = 140,000); AID 1347404; in the data active means inhibition above about 25%
Starred values were filed as active, the others as inactive. The full list was thinned out, with hits kept by preference.

SMILES	ROC1-CUL1 inh
COc1ccc(C(C2C(=O)C=C(C)OC2=O)C2C(=O)C=C(C)OC2=O)cc1 (centres undefined)	0
Clc1ccccc1Cc1noc(CN2CCOCC2)n1	-4
Cc1c(CC(=O)NC2CC2)c2c(n1Cc1ccccc1)CCCC2=O	2
CC(=O)c1cc2c(cc1NC(=O)C1CCCCC1)OCO2	-1
O=C(O)c1ccc(Nc2nc(Cl)nc(Cl)n2)cc1-c1c2ccc(=O)cc-2oc2cc(O)ccc12	106*
O=C(Nc1cc2nn(-c3ccccc3)nc2cc1Cl)c1ccc(Cl)cc1	-7
COc1cc(CC2=NC(=O)N(CC(=O)Nc3ccc(C)cc3)C2=O)cc(Cl)c1OCc1cccc(C(=O)O)c1	45*
CCOC(=O)c1ccc(N2NC(=O)/C(=C/c3ccc(OC(=O)c4cccs4)c(OC)c3)C2=O)cc1	24
CSc1nnc(-c2ccccc2)n1/N=C/c1ccc(-c2cccc(C(F)(F)F)c2)o1	12
COc1ccc(OCc2nnc(SCC(=O)Nc3ccc(Cl)c([N+](=O)[O-])c3)n2C)cc1	4
CCC(C)NC(=O)c1c2nc3ccccc3nc2n2c1[nH]c(=O)c1ccccc12 (centres undefined)	53*
COc1cc(C(c2c(C)[nH][nH]c2=O)c2c(C)[nH][nH]c2=O)ccc1OC(=O)c1ccccc1F	-19
Cc1ccc(N2NC(=O)/C(=C/c3ccc(N(C)CCC(C)C)cc3)C2=O)cc1C	17
COc1cccc(C(=O)Oc2c(Sc3ccc(C)cc3)c(C)nn2C(C)(C)C)c1OC	-3
Cc1ccc(-c2ccc(CC3=NC(=S)NC3=O)o2)c(Br)c1	2
Cc1oc2c(O)c(O)ccc2c(=O)c1Oc1ccc(F)cc1	56*
Nc1c(C=C2C=Nc3ccccc32)c(=O)nc2sc(C(F)(F)F)nn12	-4
Nc1c(C(=O)Nc2ccccc2C(=O)O)sc2nc3c(cc12)CCCCCC3	9
CCOc1cc(CNc2ccc(O)cc2)cc(Br)c1OCc1ccccc1	4
CCOC(=O)c1ccccc1/C=c1\sc2n(c1=O)C(=N)C(C#N)C(c1ccccc1I)C=2I (centres undefined)	-3
Cc1ccc(N=C2C(=O)N(C)c3cccc4c3C2c2ccccc2C4=O)cc1 (centres undefined)	-1
NC(=O)c1c(SCC(=O)c2ccccc2)sc(C(=O)c2ccccc2)c1N	31*
CC(=O)c1coc2ccc3ccccc3c2c1=O	6
CN(Cc1cccc2ncccc12)C(=O)c1cn(C2CC2)cc(C(=O)NC2CCCCCC2)c1=O	6
C#CCOc1ccc(/C=C2\C(=O)N(c3ccc(C(=O)OCC)cc3)N=C2C(F)(F)F)cc1OCC	41*
SMILES	ROC1-CUL1 inh
CN=C1S/C(=C\c2ccc(-c3ccc(Cl)cc3C(=O)O)o2)C(=O)N1C	3
Cc1c(C=C2C(=O)NC(=S)NC2=O)c2ccccc2n1CC(=O)NCc1ccco1	62*
Cc1cc(C)c(C(C(=O)O)c2ccccc2)c(C)c1 (centres undefined)	0
C=CCCC(=O)N1CCOC(Cc2cccc(F)c2)C1 (centres undefined)	-1
CC(C)CN1CCC(C2CCN(C(=O)c3cn4ccccc4n3)C2)CC1 (centres undefined)	0
CCOC(=O)c1nnn2c3ccccc3c(=O)n(CC(=O)c3ccc(Cl)cc3)c12	6
CCOc1ccc(S(=O)(=O)Nc2cc(SCC(=O)O)c(O)c3ccccc23)cc1	43*
Cc1ccc(NC(=S)NC(=O)CC(C)C)cc1C	-3
Cc1cccc(N=C(N)N=C2N=C(CSc3ccc(Cl)cc3)CC(=O)N2)c1	11
CC(C)c1ccc(C2c3c(ccc4ccccc34)OC(=N)C2C#N)cc1 (centres undefined)	0
CC1(C)OC(C)(C)/C(=C/N2CCCCC2)C1=O	-2
CCN=C1CC=CC=C(C(=O)/C=C/c2cccc(OC)c2OC)C1=O	-3
CCCCOc1cccc(/C=N/NS(=O)(=O)c2ccc(NC(C)=O)cc2)c1	3
CCOCC(=O)Nc1ccccc1OC	1
Cc1nc(C2CCN(C(=O)c3coc4c3C(=O)CCC4)CC2)cc(=O)[nH]1	8
N#CCc1nc2ccccc2n1C(=O)c1ccccc1	0
O=C(O)c1cc(S(=O)(=O)O)cc(Nc2c3ccccc3nc3ccccc23)c1O	-7
N#Cc1c(-c2ccccc2)cc(-c2cccs2)nc1SCCN1CCOCC1	0
CCOc1ccccc1N1CCN(C(=O)c2c(F)cccc2Cl)CC1	-11
Clc1ccc(-c2ccncn2)cc1Cl	7
Cc1ccc(-c2[nH]nc3c2C(c2ccc(Cl)cc2)C(C#N)C(=N)O3)cc1 (centres undefined)	-9
COc1cc(/C=C2\C(=O)NN(c3ccccc3)C2=O)cc(OC)c1OC	-2
CCOC(=O)Nc1ccc(Br)cc1F	3
COC(=O)c1ccccc1N1C(=O)C2CN=NC2C1=O (centres undefined)	2
Cc1ccc(-n2c(-c3ccccc3)cc(-c3ccccc3)nc2=O)cc1	-10
SMILES	ROC1-CUL1 inh
Cc1ccc2nc3c(cc(S(=O)(=O)c4ccccc4)c(=N)n3CC3CCCO3)c(=O)n2c1 (centres undefined)	5
CC(=O)c1ccc2c(c1)C1C=CCC1C(c1cccc(Cl)c1Cl)N2 (centres undefined)	2
O=C1NN(c2ccc(I)cc2)C(=O)/C1=C\c1ccc(-c2ccc(Br)cc2C(=O)O)o1	45*
CCC(C)NC(=O)C1CCN(C(=O)c2ccccc2F)CC1 (centres undefined)	-1
Cn1cc(CCC(=O)N2CCC3(CCCN(Cc4ccccc4F)C3)C2)cn1 (centres undefined)	12
O=C1c2ccccc2C(=O)N1CC#Cc1ccccc1	-7
O=c1c2ccccc2nc(-c2ccccc2)n1Nc1cccc(Cl)c1	-4
Cc1ccccc1NC(=O)CN1C(=O)S/C(=C\c2cccn2-c2cccc(C(=O)O)c2)C1=O	51*
O=C(NC1CCCCC1)c1ccc(C(F)(F)F)cc1	1
N#CC1C(=N)N(N)C(=S)C2=C1CCCC2 (centres undefined)	-1
COc1ccc(Cc2nc(-c3c(C)ncc4c3CCNC4)no2)c(OC)c1	6
COc1ccccc1N1C(=O)c2cccc3c(Nc4cccc(Cl)c4)c([N+](=O)[O-])cc(c23)C1=O	-6
Cc1ccc(N2NC(=O)/C(=C/c3ccc(-c4ccc(S(=O)(=O)Nc5nccs5)cc4)o3)C2=O)cc1Cl	99*
C=C1C2(C(=O)Nc3cc(C)cc(C)c3)CCC(C2)C1(C)C (centres undefined)	-8
COc1cc(OC)cc(C(=O)OCC(=O)c2ccc(OS(=O)(=O)c3ccc(C)cc3)cc2)c1	3
O=c1oc2ccccc2n1CCCCN1CCN(c2ccccc2)CC1	18
Cn1ccnc1Sc1ccc([N+](=O)[O-])c(Sc2nccn2C)n1	3
COc1ccc(/C=C2\C(=O)NN(c3ccc(F)cc3)C2=O)cc1	-4
Cc1ccc(N2C(=O)/C(=C/c3cc(C)n(-c4cccc(C(=O)O)c4)c3C)C(=O)N(C)C2=S)cc1	34*
O=C1c2ccccc2C(=O)C(Cl)(Cl)C1(Cl)Cl	-8
Cn1c(=NC(=O)c2cccs2)sc2cc([N+](=O)[O-])ccc21	4
Cc1ncc2c(c1-c1noc(-c3ccc(N)nc3)n1)CCN(CC1CCCC1)C2	2
O=C(Nc1ccc(Oc2ccc(Cl)cc2)cc1)c1ccc2c(c1)OCCO2	7
N#Cc1ccccc1CN1C(=O)S/C(=C/c2ccc(-c3ccc(Cl)c(C(=O)O)c3)o2)C1=O	42*
Cc1cc(/C=C2\C(=O)NC(=S)N(c3ccc(Cl)cc3)C2=O)c(C)n1-c1sc2c(c1C(=O)Nc1ccccc1)CCCC2	41*
Cn1nnnc1Sc1ccc([N+](=O)[O-])c(Sc2nnnn2C)n1	32*
CSC1=N/C(=C\c2ccc(OC3CCCC3)cc2)C(=O)S1	5

Compound activity from PubChem.
